Drawing on PubChem BioAssay (NCI), this text covers growth for eight compounds.

Assay in all cases: NCI-60 one-dose screen, 48 h (100 = growth as untreated, 0 = no growth, -100 = all killed)
Holding throughout (conditions): 10 µM unless noted

The subject of experiment [1] is NCI-H23 lung.
Experiment [2] concerns NCI-H226 lung.
In experiment [3] the test system is NCI-H322M lung.
Experiment [4] relates to HOP-62 NSCLC.
For experiment [5], the system named is NCI-H460 lung.
The subject of experiment [6] is NCI-H522 lung.
Experiment [7] has as its system A549/ATCC NSCLC.
Experiment [8] concerns 786-0 renal.
For experiment [9], the system named is COLO 205 colon.
Experiment [10] concerns DU-145 prostate.
Experiment [11] has as its system K-562 leukemia.
For experiment [12], the system named is MALME-3M melanoma.
The subject of experiment [13] is MDA-MB-231 breast.
The subject of experiment [14] is RXF 393 renal.
Experiment [15] relates to SF-268 CNS.
Experiment [16] deals with SF-295 CNS.
Experiment [17] relates to SF-539 CNS.
Experiment [18] has as its system UACC-257 melanoma.
The test system of experiment [19] is M14 melanoma.

About 83,000 compounds went through this panel and 20% of them were active in at least one assay; those are over-represented in the sample as a whole.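 In brief: 96-well plates, 48 h treatment, single concentration, percent growth endpoint.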 Unmarked numbers belong to inactive results. The source made the active and inactive calls. The calls were made as follows: active = growth percent below 10; inactive = the rest.

Turning to `CN(C)c1nc(-c2ccco2)n2nc(-c3ccc(Cl)cc3)cc2n1`, the growth is 77.5% in experiment [1]; 52% in experiment [2]; 69.8% in [3]; 38% in experiment [4]; 27.7% in [5]; 71.5% in [6]. Further, the growth in experiment [7] was 49.6%; in [8] it was 43.4%; in [9], 67.6%; in experiment [10], 77%; in [11], 67.4%; in experiment [12], 98.6%. Besides, the growth in experiment [13] was 54.3%; in experiment [14] it was 51%; in experiment [15], 66.6%; in [16] it was 56%; in [17], 63.4%; in experiment [18], 98.7%. For the same compound, the growth in experiment [19] was 87%.

For `Nc1c(C(=O)C[C@@H](N)CO)ccc2c1C(=O)CCO2`, the growth in experiment [1] was 55.2%; in experiment [2], 76.3%; in experiment [3], 16.7%; in experiment [4], 28.1%; in experiment [5] it was 13%; in experiment [6] it was 45.1%. For the same compound, the growth is 40.4% in experiment [7]; 78.6% in experiment [8]; 46.9% in [9]; 42.9% in experiment [10]; 33.4% in experiment [11]; 48.2% in experiment [12]. The growth in experiment [13] is 61%; in experiment [14], 90.7%; in experiment [15], 43.6%; in experiment [16], 48.3%; in experiment [17], 41.3%; in [18], 65.4%. The growth in [19] is 48.6%.

Consider `CS(=O)(=O)c1ccc(C(=O)N2N=C(c3ccccc3)CC2c2ccc3c(c2)OCO3)cc1` (configuration not stated), for which the growth was 101% in experiment [1]; 88.7% in experiment [2]; 99.6% in [3]; 83.1% in experiment [4]; 98.5% in [5]; 87.2% in experiment [6]. Also, the growth in [7] was 80.2%; in experiment [8], 90.8%; in [9] it was 81.4%; in experiment [10], 97.4%; in [11] it was 59.9%; in [12], 104%. Further, the growth is 96.2% in experiment [13]; 98.4% in experiment [14]; 95.2% in experiment [15]; 100% in experiment [16]; 103% in experiment [17]; 79.2% in [18]. The growth in [19] is 95.7%.

In the case of `COc1ccc(-c2nc(SCCC(C)C)nc(Nc3ccc(C(=O)O)cc3)c2C#N)cc1`, the growth is 92.4% in experiment [1]; 91.4% in experiment [2]; 88.1% in experiment [3]; 95.7% in [4]; 89.5% in experiment [5]; 69.2% in [6]. In addition, the growth in experiment [7] is 67.2%; in [8], 97%; in experiment [9], 104%; in [10], 93.2%; in experiment [11] it was 67.8%; in [12] it was -52% (active). The growth in experiment [13] was 98%; in [14], 90.1%; in experiment [15], 89.4%; in [16] it was 80.5%; in experiment [17] it was 91.3%; in experiment [18], 95.2%. In addition, in [19], the growth is 102%.

For `COc1ccc(C(=O)O)cc1.[Ag]`, the growth in experiment [1] was 103%; in [2] it was 101%; in [3], 102%; in experiment [4], 113%; in experiment [5], 87.1%; in experiment [6] it was 11.8%. Further, the growth in experiment [7] was 93.4%; in experiment [8], 107%; in experiment [9] it was 61.8%; in experiment [10], 106%; in experiment [11], -27.4% (active); in experiment [12], -51.3% (active). In addition, the growth in [13] is 103%; in [14], 100%; in experiment [15], 97%; in [16] it was 114%; in experiment [17], 94.9%; in experiment [18] it was 94.9%. Further, the growth in experiment [19] was 106%.

`O=C(CCl)N1c2ccccc2Oc2ccc3ccccc3c21`: the growth is -48.4% (active) in [1]; 3.48% (active) in experiment [2]; 91.4% in [3]; -16.6% (active) in experiment [4]; 2.15% (active) in experiment [5]; -83.1% (active) in experiment [6]. Besides, the growth in [7] was 30%; in experiment [8] it was -89.4% (active); in experiment [9], -94.2% (active); in experiment [10], -7.27% (active); in experiment [11], 2.96% (active); in experiment [12], -49% (active). Moreover, the growth in experiment [13] was -26.8% (active); in experiment [14], -83.7% (active); in [15], -39.3% (active); in experiment [16], -15.8% (active); in experiment [17] it was -80.1% (active); in [18] it was 8.99% (active). Moreover, the growth in experiment [19] is -70% (active).

On to `Cc1cc(C#Cc2ccc(C(C)(C)C)cc2)ccc1-n1c(/C=C/c2c(Cl)cccc2Cl)nc2ccccc2c1=O`, for which the growth was 97.9% in experiment [1]; 108% in experiment [2]; 92.8% in experiment [3]; 104% in experiment [4]; 96.3% in experiment [5]; 105% in experiment [6]. The growth in experiment [7] is 95.8%; in experiment [8], 109%; in experiment [9] it was 103%; in [10], 110%; in experiment [11] it was 101%; in [12], 116%. Moreover, the growth is 122% in experiment [13]; 127% in [14]; 96.8% in experiment [15]; 97.9% in experiment [16]; 106% in experiment [17]; 110% in experiment [18]. For the same compound, the growth in [19] is 106%.

With `O=C(/C=C/c1cn(-c2ccccc2)nc1-c1ccccc1)OCc1cn(-c2cccc([N+](=O)[O-])c2)nn1`, the growth was 91.4% in experiment [1]; 97.1% in experiment [2]; 94.7% in experiment [3]; 81.7% in experiment [4]; 93.7% in [5]; 60.4% in experiment [6]. For the same compound, the growth in experiment [7] was 67.8%; in [8], 91.2%; in experiment [9], 89.5%; in experiment [10] it was 103%; in [11], 76.2%; in [12], 97.9%. Further, the growth in experiment [13] was 72.8%; in experiment [14] it was 105%; in [15], 93.3%; in experiment [16], 97.8%; in [17] it was 89.2%; in experiment [18] it was 44.9%. Also, the growth in experiment [19] is 91.3%.
